FLuc modulator: counter-screen for miR-21 project: firefly luciferase inhibitors or activators; Potency, µM (series often up to 57.5 µM), inactives show at the highest dose activity change, negative = inhibition, usual class: inhibitors; purified FLuc, Km substrates, luminescence inhibition; P08659; 360,000 tested, 6.9% active;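 also: plate controls were vehicle for no effect and reference inhibitor for full effect; nearly all actives have a fitted effect of over 55% in size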
Target sequence (P08659 whole entry, looked up): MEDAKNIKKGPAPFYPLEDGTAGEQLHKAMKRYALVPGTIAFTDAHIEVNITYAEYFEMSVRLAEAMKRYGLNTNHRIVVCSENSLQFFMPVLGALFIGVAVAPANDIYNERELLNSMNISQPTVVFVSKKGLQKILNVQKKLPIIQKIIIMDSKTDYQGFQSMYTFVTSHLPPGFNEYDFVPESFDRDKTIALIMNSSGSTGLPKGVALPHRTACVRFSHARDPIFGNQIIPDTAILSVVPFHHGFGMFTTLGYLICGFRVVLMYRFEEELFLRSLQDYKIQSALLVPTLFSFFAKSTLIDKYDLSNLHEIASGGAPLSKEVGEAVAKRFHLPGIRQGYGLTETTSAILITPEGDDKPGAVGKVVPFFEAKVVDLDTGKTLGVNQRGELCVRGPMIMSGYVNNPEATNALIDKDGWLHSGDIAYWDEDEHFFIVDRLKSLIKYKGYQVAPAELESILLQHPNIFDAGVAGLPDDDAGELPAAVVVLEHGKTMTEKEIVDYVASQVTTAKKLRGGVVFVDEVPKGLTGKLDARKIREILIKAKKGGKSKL
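Purified P. pyralis luciferase (10nM final) with 10uM D-luciferin and 10uM ATP (Km levels) in 50mM Tris acetate pH 7.5, 10mM Mg acetate, 0.01% Tween-20, 0.05% BSA; qHTS 6-point titration, ~60 µM downward; luminescence read.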
Rab9 promoter act: activates the Rab9 promoter; 320,000 tested, 2.8% active; Potency, µM (titrated, usually from 9.22 µM), inactives show at the highest dose activation, negative = inhibition, hits mostly activators; Huh7 Rab9 promoter-luciferase reporter, luminescence, 24 h; also: % of control where 0% means no effect; nearly all actives have a fitted effect of over 60% in size
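Huh7 cells stably carrying Rab9 promoter–luciferase reporter, plated 1500 cells/well, compound added after 2 h and incubated 24 h at 37 °C; luciferase luminescence then read after 10 min with detection reagent.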
NPC1 prom act: NPC1 promoter activation. Huh7 NPC1 promoter luciferase reporter, 24 h. Potency, µM (top dose mostly 9.22 µM), inactives show top-dose activation, usual class: activators. 320,000 tested, 2.4% active; also: % of control where 0% means no effect; nearly all actives have a fitted effect of over 60% in size
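Huh7 cells stably carrying NPC1 promoter–luciferase, plated in Opti-MEM with 10% FBS for 2 h, were exposed to compound in DMSO for 24 h at 37 °C; luciferase reagent was added for 10 min and luminescence read.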
ELG1 genotoxic: inducers of genotoxicity in HEK293T ELG1-luciferase cells | HEK293T ELG1-luciferase reporter, luminescence, 16 h | Potency, µM (highest dose often 46 µM), for the others: at the top dose activity change, positive = activation, usual class: activators | 330,000 tested, 1.3% active; also: % of control where 0% means no effect; nearly all actives have a fitted effect of over 60% in size
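Genotoxicity was scored as increased ELG1-luciferase reporter signal, measured by ONE-Glo luminescence (30 min, room temperature). Compound or vehicle exposure of the HEK293T reporter cells lasted 16 hr at 37°C.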
SMN2 splice enh: SMN2 splice variant enhancement; HEK293 SMN2-luciferase splicing reporter, luminescence, 30-36 h; Potency, µM (highest dose often 46.1 µM), without a hit: top-dose activity change, positive = activation, hits mostly activators; 210,000 tested, 2.8% active; AID 1458; also: % of control where 0% means no effect; nearly all actives have a fitted effect of over 55% in size
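HEK293 cells carry an SMN2 […]–luciferase reporter in which exon 7 inclusion puts luciferase in frame. Cells were plated 10-12 h before compound addition, then incubated 30-36 h at 37C. ONE-Glo luminescence was read; sodium butyrate at 4.5 mM final served as control.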
Active calls of the source: *; [ ] = remark or other dose. A selection: hits, their analogues and other compounds. The true share with any hit is near 7.4%. Calls follow the shape of the dose curve; as a rule, active = well fitted curve in the direction sought with a large enough effect; inconclusive = small, poorly fitted or top-dose-only effect, or another doubt; inactive = no such curve, though single readings can be large; an effect the other way counts as inactive or inconclusive. Potency is read from the fitted curve at half-maximal effect.

`COc1cc(OC)cc(C(=O)Nc2nc3ccccc3[nH]2)c1` gave FLuc modulator 11µM*, Rab9 promoter act inconclusive, NPC1 prom act 21%, ELG1 genotoxic inconclusive and SMN2 splice enh inconclusive.
COc1ccc(CNC(=O)[C@@H](NC(=O)C2CCN(C(=O)[C@@H](N)Cc3ccccc3)CC2)C(C)C)cc1 was read as FLuc modulator 12%, Rab9 promoter act -5%, NPC1 prom act 0% and ELG1 genotoxic 0%.
Screening Cc1csc2ncc(C(=O)Nc3ccccc3Cl)c(=O)n12 returned FLuc modulator -17%, Rab9 promoter act 3.2µM*, NPC1 prom act inconclusive and ELG1 genotoxic inconclusive.
CC(C)(C)C(=O)Nc1ccc(/C=C/C(=O)c2ccco2)cc1 was read as FLuc modulator 0.43µM*, Rab9 promoter act 0.45µM*, NPC1 prom act 0.35µM* and ELG1 genotoxic 18µM*.
OC(CNc1ncnc2sccc12)c1ccccc1 (stereo not drawn) was read as FLuc modulator 17µM*, Rab9 promoter act 1%, NPC1 prom act inconclusive and ELG1 genotoxic 8%.
COc1nc2cc(C)ccc2cc1-c1noc(-c2cccnc2)n1 was read as FLuc modulator 2%, Rab9 promoter act 1%, NPC1 prom act 5%, ELG1 genotoxic 0% and SMN2 splice enh -8%.
`Fc1ccccc1N1CCN(c2cnc3ccccc3n2)CC1` gave FLuc modulator 2.1µM* and SMN2 splice enh 2.8µM*.
`COc1ccc(CCNC(=O)COC(=O)c2ccc(N3CCCC3=O)cc2)cc1` gave FLuc modulator -2%, Rab9 promoter act -6%, NPC1 prom act -2%, ELG1 genotoxic 1% and SMN2 splice enh 20%.
For O=C(Nc1ccc(F)cc1F)c1ccc(-c2ccccc2)s1 the results were FLuc modulator -20% and SMN2 splice enh 22%.
`O=C(Nn1c(SCc2cccc([N+](=O)[O-])c2)nc2ccccc2c1=O)c1ccccc1` gave FLuc modulator inconclusive, Rab9 promoter act 20%, NPC1 prom act -2%, ELG1 genotoxic 14% and SMN2 splice enh inconclusive.
`CC(C)(C)C1CCC(=NOC(=O)c2ccc(F)cc2)CC1` (stereo not drawn) gave FLuc modulator 19µM*, Rab9 promoter act 3%, NPC1 prom act -7%, ELG1 genotoxic 0% and SMN2 splice enh 1%.
CS(=O)(=O)N1CCC2(CCCN(C(=O)Nc3ccccc3)C2)CC1 was read as SMN2 splice enh 1%.
`CCN(CC)CCCCCCCCOC(=O)c1cc(OC)c(OC)c(OC)c1` gave FLuc modulator 7%, Rab9 promoter act -16%[46.1 µM], NPC1 prom act -11%[46.1 µM], ELG1 genotoxic 18µM* and SMN2 splice enh 22%.
COC(=O)c1cc2oc(C)cc2n1Cc1ccccc1Cl was read as FLuc modulator -5% and SMN2 splice enh 10%.
For O=C(O)c1cc2c(cc1S(=O)(=O)O)[C@H]1[C@@H](C3[C@H]2[C@@]2(Cl)C(Cl)=C(Cl)C3(Cl)C2(Cl)Cl)[C@]2(Cl)C(Cl)=C(Cl)C1(Cl)C2(Cl)Cl (stereo partly drawn) the results were SMN2 splice enh -4%[9.22 µM].
For COc1ccc(NC(=S)Nc2ccc(OC)cc2OC)c(OC)c1 the results were FLuc modulator 0%, Rab9 promoter act -4%, NPC1 prom act 4%, ELG1 genotoxic -1% and SMN2 splice enh -4%.
`CC(C)COc1ccc(C(=O)Nc2ccc(NC(=O)c3ccco3)c(Cl)c2)cc1` gave FLuc modulator -20%, Rab9 promoter act 2%, NPC1 prom act -1%, ELG1 genotoxic inconclusive and SMN2 splice enh -26%.
Screening COc1ccc(OCC(O)CNS(=O)(=O)c2ccc(NC(C)=O)cc2)cc1 (stereo not drawn) returned FLuc modulator 0%, Rab9 promoter act 4%, NPC1 prom act -2% and ELG1 genotoxic -3%.
Screening CCNC(=S)N/N=C/c1cc(C)n(-c2ccc(Cl)cc2)c1C returned FLuc modulator 17µM*, Rab9 promoter act inconclusive, NPC1 prom act inconclusive, ELG1 genotoxic inconclusive and SMN2 splice enh 18µM*.
Screening COc1cc(OC)cc(-c2cc3cc4c(cc3cn2)OCO4)c1 returned ELG1 genotoxic 4.1µM*.
For Cc1nn(-c2nc3ccccc3[nH]2)c(N)c1-c1ccc(Cl)cc1 the results were FLuc modulator 8.5µM*, Rab9 promoter act 3.5µM*, NPC1 prom act inconclusive, ELG1 genotoxic 8% and SMN2 splice enh inconclusive.
Screening O=C(NCc1ccccc1OC(F)(F)F)C1CCC(=O)N(C2CC2)C1 (stereo not drawn) returned FLuc modulator -1%, Rab9 promoter act -2%, NPC1 prom act 2% and ELG1 genotoxic 1%.
CCOc1ccc(-c2cn(-c3ccc(OC)cc3)c(SCC(=O)Nc3ccccc3Cl)n2)cc1 was read as FLuc modulator 2%.
COC(c1ccccc1)c1nnc(CCC(=O)N(C)Cc2cccc(-n3cccn3)c2)o1 (stereo not drawn) was read as FLuc modulator 15µM*, Rab9 promoter act inconclusive, NPC1 prom act 4% and ELG1 genotoxic inconclusive.
`O=Cc1cn(-c2ccccc2)nc1-c1ccc(F)cc1` gave FLuc modulator 12µM*, Rab9 promoter act 5%, NPC1 prom act 22% and ELG1 genotoxic -6%.
`Oc1ccccc1C1NN=C(c2ccccc2)S1` (stereo not drawn) gave FLuc modulator 0.48µM*, Rab9 promoter act inconclusive, NPC1 prom act inconclusive and ELG1 genotoxic inconclusive.
`Cc1cccc(C2Nc3cccc4cccc(c34)N2)c1` gave FLuc modulator 21µM*, Rab9 promoter act 11%, NPC1 prom act inconclusive and ELG1 genotoxic 0%.
Screening Cc1cc2ncn(C(=O)N3CCC(C)CC3)c2cc1C returned FLuc modulator inconclusive, Rab9 promoter act inconclusive, NPC1 prom act 23%, ELG1 genotoxic 12% and SMN2 splice enh 16µM*.
`COc1cc(OC)cc(C(=O)Nc2ccc3nc4n(c(=O)c3c2)CCCCC4)c1` gave FLuc modulator 12µM*, Rab9 promoter act 3.5µM*, NPC1 prom act 3.2µM*, ELG1 genotoxic inconclusive and SMN2 splice enh 18µM*.
For C#CCOc1ccccc1CNC1CCN(Cc2ccccc2)CC1 the results were FLuc modulator 7%, Rab9 promoter act -12%, NPC1 prom act -2% and ELG1 genotoxic -8%.
Screening O=C(NC1CCCCC1)C(=S)NCc1ccccc1 returned FLuc modulator 21µM*, Rab9 promoter act inconclusive, NPC1 prom act inconclusive, ELG1 genotoxic 17% and SMN2 splice enh inconclusive.
